Test results reported in PubChem BioAssay.
For some of these results: Results with a measured potency or affinity are listed apart. Active and inactive are the calls of the source.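 How the source made its calls, unless noted: active means primary screen activator hit with a dose response curve and TRPC4 channel activation at any tested dose; inactive means no activation, no dose response, or not a primary hit.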

How the values were obtained:
[1] = system: TRPC4 beta (transient receptor potential cation channel C4), mouse; test: TRPC4 cation channel opening, retest – cell-based, Fluo4 calcium, HEK293 TRPC4beta/mu-opioid, duplicates, 10 µM, confirmation (AID 2426;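 active means fluorescence ratio normalized to control raised more than 50% in primary screen plus both repeat runs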;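 on activation: percent rise of integrated ratio over buffer wells lacking compound which define 0%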); details: Fluo4 calcium fluorescence, at 10 µM; active compounds read high
[2] = system: transient receptor potential cation channel C4 beta (TRPC4), mouse; test: TRPC4 cation channel opening, second retest – cell-based, second round, Fluo4, HEK293 TRPC4beta/mu-opioid, 1 µM, confirmation (AID 2461;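 active means primary screen active and over 50% activation in each of two duplicate runs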); details: Fluo4 calcium fluorescence, at 1 µM; active compounds read high
[3] = system: TRPC4 (transient receptor potential cation channel C4 beta), mouse; test: potentiation of DAMGO EC20 TRPC4 response – cell-based, second round, Fluo-4, HEK293 TRPC4beta/mu-opioid, 1 µM, confirmation (AID 2554;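 active means primary screen hit whose fluorescence ratio, in both repeats, exceeds the weak agonist control mean by 3 SD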); details: DAMGO EC20, Fluo-4 calcium flux, at 1 µM; active compounds read high
[4] = system: TRPC4 beta (transient receptor potential cation channel C4), mouse; test: potentiation of DAMGO EC20 TRPC4 response – cell-based, Fluo-4, HEK293 TRPC4beta/mu-opioid, confirmation (AID 2555;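 active means primary screen hit whose calcium fluorescence ratio, in both repeats, exceeds the weak agonist control mean by 3 SD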); details: DAMGO EC20, Fluo-4 calcium flux, at 10 µM; active compounds read high
[5] = target: Short transient receptor potential channel 4 (Mus musculus) (UniProt Q9QUQ5); test: blockers of DAMGO-evoked TRPC4 calcium flux – cell-based, Fluo4, HEK293 TRPC4beta/mu-opioid, confirmation (AID 2636;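 active means calcium signal cut by more than 3 SD below the full-agonist control yet still positive, in both repeats and the earlier primary screen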); details: at 10 µM; active compounds read high
[6] = target: Short transient receptor potential channel 4 (Mus musculus) (UniProt Q9QUQ5); test: blockers of DAMGO-evoked TRPC4 calcium flux – cell-based, second round, Fluo4, HEK293 TRPC4beta/mu-opioid, 1 µM, confirmation (AID 2637;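 active means calcium signal ratio cut to more than 3 SD under the fully stimulated control mean yet still positive, in both repeats and the primary screen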); details: at 1 µM; active compounds read high
[7] = target: Short transient receptor potential channel 4 (Mus musculus) (UniProt Q9QUQ5); test: calcium entry via TRPC4 opening agents – cell-based, HEK293 TRPC4/mu-opioid, Fluo-4 calcium, dose response (AID 434937)
[8] = target: Short transient receptor potential channel 4 (Mus musculus) (UniProt Q9QUQ5); test: potentiation of DAMGO-evoked TRPC4 calcium signal – cell-based, HEK293 TRPC4/mu-opioid, Fluo-4 calcium, EC20 DAMGO, dose response (AID 434941;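 active means earlier screen potentiator hit that boosts the TRPC4 ion channel at some dose, with a dose response; inactive means no potentiation, no dose response, or not a prior hit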;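 further: calcium entry triggered by an EC20 dose of DAMGO at the co-expressed mu-opioid receptor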)
[9] = target: Short transient receptor potential channel 4 (Mus musculus) (UniProt Q9QUQ5); test: block of DAMGO-driven TRPC4 calcium entry – cell-based, HEK293 TRPC4/mu-opioid, Fluo-4 calcium, dose response (AID 434942;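 active means primary screen inhibitor hit that blocks the TRPC4 channel at some tested dose, yielding a dose curve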)
[10] = target: Short transient receptor potential channel 6 (Mus musculus) (UniProt Q61143); test: TRPC6 blockade by TRPC4 inhibitor hits – cell-based, HEK293, membrane potential dye, duplicate, selectivity assay for TRPC4 inhibitor project, confirmation (AID 434948;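 active means active in primary screen and both duplicates, each dropping signal beyond three positive-control SD with fluorescence still positive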); details: HEK293 TRPC6, membrane potential dye fluorescence, at 10 µM, stimulated with maximal-effect acetylcholine; active compounds read high
[11] = target: Short transient receptor potential channel 6 (Mus musculus) (UniProt Q61143); test: TRPC6 opening by TRPC4 activator hits – cell-based, HEK293, membrane potential dye, duplicate, selectivity assay for TRPC4 activator project, confirmation (AID 434950;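 active means membrane potential signal rise above negative control mean plus 3 SD in both duplicates, also active in the earlier TRPC4 screen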); details: HEK293 TRPC6, membrane potential fluorescence, at 10 µM; activation: active compounds read high; outcome: activation
[12] = target: Short transient receptor potential channel 6 (Mus musculus) (UniProt Q61143); test: positive modulators of mouse TRPC6 channel – HEK293 cells, membrane potential dye, duplicate, selectivity assay for TRPC4 potentiator project, confirmation (AID 434952;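 active means compound raising the membrane signal above positive-control mean plus 3 SD in both repeats, and a primary screen hit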); details: HEK293 TRPC6, membrane potential dye fluorescence, at 10 µM, maximal acetylcholine added after compound; active compounds read high
[13] = target: Short transient receptor potential channel 4 (Mus musculus) (UniProt Q9QUQ5); test: calcium flux activators in TRPC4/5HT1a cells, counter-screen for TRPC4 activator project, cell-based, second counter screen, HEK293 TRPC4/5HT1a, Fluo-4 (AID 434977;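 active means calcium signal rise above buffer-control mean plus 5 SD in both duplicates, and also a hit in the primary screen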;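 on activation: plate controls were assay buffer for no effect and maximal serotonin response for full effect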); details: Fluo-4 calcium flux, at 10 µM; active compounds read high
[14] = serotonin-gated TRPC4 signal block – cell-based, second counter screen, HEK293 TRPC4/5HT1a, Fluo-4, counter-screen for TRPC4 inhibitor project, confirmation (AID 434978;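 active means primary screen active whose calcium signal fell more than 3 SD beyond the full-serotonin control mean in both duplicate plates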;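 further: serotonin given first at submaximal then at maximal dose after compound preincubation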); details: Fluo-4 calcium flux, at 10 µM, serotonin added to trigger calcium flux; active compounds read high
[15] = system: TRPC4 (mouse), co-expressed with 5HT1a in HEK293; test: enhancement of serotonin-evoked TRPC4 response – cell-based, second counter screen, HEK293 TRPC4/5HT1a, Fluo-4, counter-screen for TRPC4 potentiator project, confirmation (AID 434979;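 active means signal rise over 3 SD above mean of control wells given weak agonist, in both repeats and first screen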); details: Fluo-4 calcium flux, at 10 µM, serotonin added at its EC20 dose; active compounds read high
[16] = nonspecific calcium rise without TRPC4 – cell-based, HEK293 mu-opioid receptor line, counter-screen for TRPC4 activator project, confirmation (AID 449723;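 active means hit in primary screen, with calcium signal over 5 SD above buffer well mean in both duplicates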;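 further: counter screen cells carry the mu-opioid receptor alone and lack TRPC4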); details: HEK293 mu-opioid cells, Fluo-4 calcium fluorescence, at 10 µM; active compounds read high
[17] = nonspecific potentiation of DAMGO calcium response – cell-based, HEK293 mu-opioid receptor line, counter-screen for TRPC4 allosteric potentiator project, confirmation (AID 449724;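 active means calcium signal rise more than 3 SD above the low-dose agonist control mean, in both duplicate plates and the primary screen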); details: HEK293 mu-opioid receptor cells, Fluo-4 calcium flux, at 10 µM, compound added before EC20 DAMGO stimulus; active compounds read high

Sequence of Short transient receptor potential channel 4 (Mus musculus) (Q9QUQ5 whole entry, looked up): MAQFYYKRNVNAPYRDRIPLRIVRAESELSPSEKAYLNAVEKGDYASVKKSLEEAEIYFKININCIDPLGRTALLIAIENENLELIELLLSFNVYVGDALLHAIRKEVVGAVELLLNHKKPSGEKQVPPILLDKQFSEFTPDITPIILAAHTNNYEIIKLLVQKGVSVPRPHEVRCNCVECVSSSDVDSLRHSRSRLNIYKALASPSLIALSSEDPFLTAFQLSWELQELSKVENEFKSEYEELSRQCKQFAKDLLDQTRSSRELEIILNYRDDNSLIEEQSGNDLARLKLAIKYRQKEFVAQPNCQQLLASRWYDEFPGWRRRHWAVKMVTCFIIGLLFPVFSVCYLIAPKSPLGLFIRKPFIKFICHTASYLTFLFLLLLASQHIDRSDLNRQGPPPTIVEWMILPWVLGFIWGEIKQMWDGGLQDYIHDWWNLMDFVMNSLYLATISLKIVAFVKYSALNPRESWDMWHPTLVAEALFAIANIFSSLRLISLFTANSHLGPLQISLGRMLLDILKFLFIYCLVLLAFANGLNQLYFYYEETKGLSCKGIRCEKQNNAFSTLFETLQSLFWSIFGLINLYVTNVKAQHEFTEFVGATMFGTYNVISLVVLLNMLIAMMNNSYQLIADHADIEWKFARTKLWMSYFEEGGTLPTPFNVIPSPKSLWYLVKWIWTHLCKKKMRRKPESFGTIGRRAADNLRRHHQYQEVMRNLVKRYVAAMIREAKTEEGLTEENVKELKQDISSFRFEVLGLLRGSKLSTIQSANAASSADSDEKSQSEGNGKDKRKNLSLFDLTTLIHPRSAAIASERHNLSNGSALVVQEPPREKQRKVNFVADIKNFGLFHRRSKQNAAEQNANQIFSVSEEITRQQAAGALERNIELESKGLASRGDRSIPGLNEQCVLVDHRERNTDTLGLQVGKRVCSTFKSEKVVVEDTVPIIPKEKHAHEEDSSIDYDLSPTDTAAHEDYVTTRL
Sequence of Short transient receptor potential channel 6 (Mus musculus) (Q61143 whole entry, looked up): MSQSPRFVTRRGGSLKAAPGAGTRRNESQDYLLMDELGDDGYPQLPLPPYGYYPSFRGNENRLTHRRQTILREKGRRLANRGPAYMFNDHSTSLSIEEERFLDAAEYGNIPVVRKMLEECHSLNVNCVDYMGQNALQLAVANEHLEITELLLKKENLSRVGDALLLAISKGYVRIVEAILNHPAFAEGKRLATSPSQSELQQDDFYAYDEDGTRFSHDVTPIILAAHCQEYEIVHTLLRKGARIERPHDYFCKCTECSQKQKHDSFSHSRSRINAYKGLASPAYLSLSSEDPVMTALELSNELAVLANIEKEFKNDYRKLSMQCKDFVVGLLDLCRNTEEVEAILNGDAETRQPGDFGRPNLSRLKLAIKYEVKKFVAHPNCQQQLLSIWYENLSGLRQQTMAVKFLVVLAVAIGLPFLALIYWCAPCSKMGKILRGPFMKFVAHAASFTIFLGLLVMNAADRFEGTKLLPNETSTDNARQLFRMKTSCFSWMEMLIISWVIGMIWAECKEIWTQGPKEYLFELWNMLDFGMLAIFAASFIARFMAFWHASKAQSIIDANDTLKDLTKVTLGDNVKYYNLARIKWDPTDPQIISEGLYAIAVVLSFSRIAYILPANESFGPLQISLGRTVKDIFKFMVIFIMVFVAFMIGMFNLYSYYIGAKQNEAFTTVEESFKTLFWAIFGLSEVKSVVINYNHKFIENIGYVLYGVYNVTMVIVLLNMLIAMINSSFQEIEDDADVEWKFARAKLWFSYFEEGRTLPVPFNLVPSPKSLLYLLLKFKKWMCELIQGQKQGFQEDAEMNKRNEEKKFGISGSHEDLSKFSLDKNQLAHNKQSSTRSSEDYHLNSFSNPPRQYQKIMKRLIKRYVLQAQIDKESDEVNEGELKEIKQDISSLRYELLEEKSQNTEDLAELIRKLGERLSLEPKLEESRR

COc1cc(CNC2CCCCCCC2)cc(Br)c1OCC#N
inactive: outcome [1] | outcome [2] | outcome [3] | outcome [4] | outcome [5] | outcome [6] | outcome [7] | outcome [8] | outcome [9] | outcome [10] | outcome [11] | outcome [12] | outcome [13] | outcome [14] | outcome [15] | outcome [16] | outcome [17]

O=C(c1ccncc1)N1c2ccccc2Sc2ccccc21
inactive: outcome [1] | outcome [2] | outcome [3] | outcome [4] | outcome [5] | outcome [6] | outcome [7] | outcome [8] | outcome [9] | outcome [10] | outcome [11] | outcome [12] | outcome [13] | outcome [14] | outcome [15] | outcome [16] | outcome [17]

CN(C)c1ccc(NC(=O)C2C3C=CC(C3)C2C(=O)O)cc1 (stereo unspecified)
inactive: outcome [1] | outcome [2] | outcome [3] | outcome [4] | outcome [5] | outcome [6] | outcome [7] | outcome [8] | outcome [9] | outcome [10] | outcome [11] | outcome [12] | outcome [13] | outcome [14] | outcome [15] | outcome [16] | outcome [17]

CC(C)CN(C(=O)COC(=O)CCC(=O)c1ccc(Cl)cc1)c1c(N)n(Cc2ccccc2)c(=O)[nH]c1=O
inactive: outcome [1] | outcome [2] | outcome [3] | outcome [4] | outcome [5] | outcome [6] | outcome [7] | outcome [8] | outcome [9] | outcome [10] | outcome [11] | outcome [12] | outcome [13] | outcome [14] | outcome [15] | outcome [16] | outcome [17]

CN(CCNC(=O)c1ccc(/C=N/O)nc1)Cc1ccccc1
active: potentiation [3] 18% | potentiation [4] 8% | potentiation [15] 19.6%
inactive: outcome [1] | outcome [2] | outcome [5] | outcome [6] | outcome [7] | outcome [8] | outcome [9] | outcome [10] | outcome [11] | outcome [12] | outcome [13] | outcome [14] | outcome [16] | outcome [17]

CCOC(=O)C1=C(C)N(C)C(=S)NC1c1cccc(Cl)c1Cl (stereo unspecified)
inactive: outcome [1] | outcome [2] | outcome [3] | outcome [5] | outcome [6] | outcome [7] | outcome [8] | outcome [9] | outcome [10] | outcome [11] | outcome [12] | outcome [13] | outcome [14] | outcome [15] | outcome [16] | outcome [17]
active: potentiation [4] 25%

COc1cc(OC)c2c(-c3ccccc3)cc(=O)oc2c1C(CCN1CCCCC1)c1ccc(N(C)C)cc1 (stereo unspecified)
active: activation [1] 82% | activation [13] 38.3%
inactive: outcome [2] | outcome [3] | outcome [4] | outcome [5] | outcome [6] | outcome [7] | outcome [8] | outcome [9] | outcome [10] | outcome [11] | outcome [12] | outcome [14] | outcome [15] | outcome [16] | outcome [17]

COc1cccc(OCc2cc(C(=O)N3CCN(C)C(c4ccccc4)C3)no2)c1 (stereo unspecified)
active: potentiation [15] 16.7%
inactive: outcome [1] | outcome [2] | outcome [3] | outcome [4] | outcome [5] | outcome [6] | outcome [7] | outcome [8] | outcome [9] | outcome [10] | outcome [11] | outcome [12] | outcome [13] | outcome [14] | outcome [16] | outcome [17]
